The campaign covered roughly 39,000 compounds. About 220 (0.56%) showed activity. What follows is part of a selection rich in actives, with near analogues and random picks from the rest.
Tested on: Escherichia coli K-12 BW25113
Test: relative growth (OD600 normalised to plate interquartile mean) (fraction); higher = less growth inhibition, active = 0.2 or less
Settings: 50 µM; LB; incubation time: overnight (16-24 h)
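Also: Wild-type cells incubated without shaking, value is the mean of two biological replicates.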

SMILES	relative growth
C[C@H](CO)N1C[C@H](C)[C@H](CN(C)S(=O)(=O)c2ccccc2)Oc2ccc(NC(=O)C3CC3)cc2CC1=O	1 (inactive)
C[C@H](CO)N1C[C@H](C)[C@H](CN(C)S(=O)(=O)c2ccccc2F)Oc2ncc(C#Cc3ccccc3F)cc2C1=O	0.997 (inactive)
C[C@H]1CN([C@@H](C)CO)C(=O)Cc2cc(NS(=O)(=O)c3ccc(Cl)cc3)ccc2O[C@H]1CN(C)Cc1ccc(-c2ccccc2)cc1	0.992 (inactive)
CCC1OC(=O)C(C)C(OC2CC(C)(OC)C(O)C(C)O2)C(C)C(OC2OC(C)CC(N(C)C)C2O)C(C)(OC)CC(C)C(=O)C(C)C(O)C1(C)O (stereo unspecified)	0.536 (inactive)
NCCCC[C@H](NC(=O)[C@@H](NC(=O)[C@H](Cc1c[nH]c2ccccc12)NC(=O)[C@H](CCCCN)NC(=O)[C@H](CCCCN)NC(=O)[C@H](Cc1c[nH]c2ccccc12)NC(=O)[C@H](Cc1c[nH]c2ccccc12)NC(=O)[C@H](CCCCN)NC(=O)[C@@H](N)CCCCN)C(c1ccccc1)c1ccccc1)C(N)=O	0.149 (active)
C=CCC[C@H](Cc1ccc(F)cc1)C(=O)O[C@@H](CNC(=O)[C@@H](CC=C)CC(=O)N(CCO)Cc1ccccc1)c1ccccc1	1.07 (inactive)
C[C@H]1CCCCO[C@@H](CN(C)Cc2ccc(C(=O)Nc3ccccc3N)cc2)[C@@H](C)CN([C@@H](C)CO)C(=O)c2cc(N(C)C)ccc2O1	0.998 (inactive)
COc1ccc(C(=O)Nc2ccc3c(c2)C(=O)N(C)[C@@H]2CC[C@@H](CC(=O)NCC4CC4)O[C@H]2CO3)cc1	0.96 (inactive)
CCOC(=O)OC(C)OC(=O)C1N2C(=O)C(NC(=O)C(N)c3ccccc3)C2SC1(C)C.Cl (stereo unspecified)	0.0511 (active)
CCC1OC(=O)C(C)C(OC2CC(C)(OC)C(O)C(C)O2)C(C)C(OC2OC(C)CC(N(C)C)C2O)C(C)(O)CC(C)C(=O)C(C)C(O)C1(C)O.CCCCCCCCCCCCCCCCCC(=O)O (stereo unspecified)	0.665 (inactive)
C[C@H]1CN([C@@H](C)CO)C(=O)c2cc(C#CC3(O)CCCC3)cnc2O[C@H]1CN(C)C(=O)CN(C)C	0.988 (inactive)
CC1(C)SC2C(NC(=O)COc3ccccc3)C(=O)N2C1C(=O)[O-].[K+] (stereo unspecified)	0.598 (inactive)
O=C(NCC[C@@H]1CC[C@H](NS(=O)(=O)c2cccc(F)c2)[C@@H](CO)O1)C1CC1	0.987 (inactive)
Cc1ccc(S[C@]2(C(=O)NCCN3CCOCC3)CC(=O)N(C(C)C)[C@@H]2c2ccc(CO)cc2)cc1	1 (inactive)
O=C(Nc1cc(Cl)cc(Cl)c1O)c1c(O)c(Cl)cc(Cl)c1Cl	0.565 (inactive)
C[C@H]1CN([C@@H](C)CO)C(=O)c2cccc(NS(=O)(=O)c3cccs3)c2O[C@@H]1CN(C)S(=O)(=O)c1ccc(F)cc1	1.02 (inactive)
CON=C(C(=O)NC1C(=O)N2C(C(=O)OCOC(=O)C(C)(C)C)=C(C=Cc3scnc3C)CSC12)c1csc(N)n1 (stereo unspecified)	0.0492 (active)
COCCc1nc2c([nH]1)c(=O)n(C)c(=O)n2C	0.97 (inactive)
CCC(C)CCCCC(=O)NC(CCN)C(=O)NC(C(=O)NC(CCN)C(=O)NC1CCNC(=O)C(C(C)O)NC(=O)C(CCN)NC(=O)C(CCN)NC(=O)C(CC(C)C)NC(=O)C(Cc2ccccc2)NC(=O)C(CCN)NC1=O)C(C)O.O=S(=O)(O)O (stereo unspecified)	0.0419 (active)
Cn1c(=O)oc2cc(S(=O)(=O)N3CCC[C@H](C(=O)NN4CCOCC4)C3)ccc21	0.99 (inactive)
CON=C(C(=O)NC1C(=O)N2C(C(=O)[O-])=C(COC(C)=O)CSC12)c1csc(N)n1.[Na+] (stereo unspecified)	0.0428 (active)

SMILES	relative growth
COC(=O)[C@@H](NC(=O)c1cccc(NC=O)c1O)[C@@H](C)O	1.04 (inactive)
CC(C)NC(=O)Nc1ccc2c(c1)C(=O)N([C@@H](C)CO)C[C@H](C)[C@H](CN(C)CC1CCCCC1)OCCCC[C@H](C)O2	1.01 (inactive)
C[C@@H]1CCCCO[C@@H](CN(C)C(=O)Nc2ccc3c(c2)OCO3)[C@@H](C)CN([C@H](C)CO)C(=O)c2cc(NC(=O)c3ccccc3)ccc2O1	1.01 (inactive)
C[C@H](CO)N1C[C@H](C)[C@H](CN(C)S(C)(=O)=O)Oc2c(NC(=O)c3ccc(-c4nccs4)cc3)cccc2C1=O	0.995 (inactive)
COC[C@H]1CN(C(=O)c2cccc(OC)c2)N1	1.01 (inactive)
COCC#Cc1cnc2c(c1)C(=O)N([C@H](C)CO)C[C@H](C)[C@@H](CN(C)S(=O)(=O)c1ccccc1)O2	1 (inactive)
N[C@@H]1CN(c2c(F)cc3c(=O)c(C(=O)O)cn([C@@H]4C[C@@H]4F)c3c2Cl)CC12CC2	0.0347 (active)
C=CC1=C(C(=O)O)N2C(=O)C(NC(=O)C(=NOCC(=O)O)c3csc(N)n3)C2SC1 (stereo unspecified)	1.01 (inactive)
Cc1cn([C@H]2CC[C@@H](CO)O2)c(=O)[nH]c1=O	0.531 (inactive)
CCN1CCN(c2ccc(Nc3cc(N(C)C(=O)Nc4c(Cl)c(OC)cc(OC)c4Cl)ncn3)cc2)CC1	0.975 (inactive)
CC1(C)S[C@@H]2[C@H](NC(=O)[C@H](N)c3ccccc3)C(=O)N2[C@H]1C(=O)OCOC(=O)[C@@H]1N2C(=O)C[C@H]2S(=O)(=O)C1(C)C	0.107 (active)
CCCCCc1ccccn1	0.974 (inactive)
O=C(Cn1nnc2ccccc2c1=O)Nc1nnc[nH]1	0.982 (inactive)
C[C@H](CO)N1C[C@H](C)[C@H](CN(C)Cc2ccccc2)OCCCC[C@H](C)Oc2ccc(NC(=O)C3CCCCC3)cc2C1=O	1.01 (inactive)
Cc1cc(C(=O)Nc2cccc3c2O[C@@H](CN(C)S(=O)(=O)c2ccccc2)[C@H](C)CN([C@@H](C)CO)C3=O)n(C)n1	1.01 (inactive)
CC1(C)S[C@H]2[C@@H](NC(=O)[C@@H](N)c3ccccc3)C(=O)N2[C@@H]1C(=O)O	1.01 (inactive)
C[C@@H]1CN([C@@H](C)CO)C(=O)Cc2cc(NC(=O)C3CCCCC3)ccc2O[C@H]1CN(C)C(=O)Nc1cccc2ccccc12	1.01 (inactive)
Cc1nnc(SCC2=C(C(=O)[O-])N3C(=O)C(NC(=O)Cn4cnnn4)C3SC2)s1.[Na+] (stereo unspecified)	0.0433 (active)
CON=C(C(=O)NC1C(=O)N2C(C(=O)O)=C(CSC(=O)c3ccco3)CSC12)c1csc(N)n1.Cl (stereo unspecified)	0.0447 (active)
C[C@@H]1CCCCO[C@H](CN(C)Cc2ccc(C(F)(F)F)cc2)[C@H](C)CN([C@H](C)CO)C(=O)c2cc(NS(=O)(=O)c3ccc(F)cc3)ccc2O1	1.02 (inactive)

Source: the supplement of paper PMC9446081
